This passage reports growth inhibition results from PubChem BioAssay (NCI).

Compounds without any hit were thinned out: in the full panel of roughly 79,000, 15% have a hit. A number with no mark means an inactive call. Active and inactive are the calls of the source. Rule as the data show it: active = growth inhibition above about 70%; inactive = the rest.

Assay [1] is described as follows: NCI Yeast Anticancer Drug Screen. Data for the rad50 strain (AID 155).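 Also: 0% = growth of vehicle-only cultures of the same strain.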 Particulars: S. cerevisiae rad50 strain growth inhibition, hits give high values. The gist of the method:
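Relative growth inhibition (compound vs vehicle) was measured in yeast with a defined repair-gene alteration.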

A short description of assay [2]: NCI Yeast Anticancer Drug Screen. Data for the mec2-1 strain (AID 157). As to conditions: S. cerevisiae mec2-1 strain, hits give high values. Summed up:
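Each compound was tested on mec2-1 yeast, a strain altered in DNA damage repair or cell cycle control. Growth inhibition is reported relative to vehicle.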

Assay [3] in a line: NCI Yeast Anticancer Drug Screen. Data for the sgs1 mgt1 strain (AID 161).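 Also: 0% = growth of cultures given vehicle only.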 As to conditions: S. cerevisiae sgs1 mgt1 strain, hits give high values. The gist of the method:
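Genetically altered yeast, compound exposure, growth inhibition relative to vehicle.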

Assay [4] is described as follows: NCI Yeast Anticancer Drug Screen. Data for the cln2 rad14 strain (AID 165).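 Also: 0% = growth equal to vehicle treated cultures.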 As to conditions: S. cerevisiae cln2 rad14 strain, hits give high values. The gist of the method: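 Test compounds were added to cln2 rad14 yeast cultures; inhibition of growth was then determined by comparison with vehicle treatment.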
Assay [5] can be described thus: NCI Yeast Anticancer Drug Screen. Data for the bub3 strain (AID 167). As to conditions: S. cerevisiae bub3 mutant strain, hits give high values. The gist of the method: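 Screening used yeast with an engineered genetic alteration affecting cell cycle control. Compound-exposed cultures were compared with vehicle cultures, and reduced growth was taken as inhibition.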

The nature of assay [6]: NCI Yeast Anticancer Drug Screen. Data for the mlh1 rad18 strain (AID 175). As to conditions: S. cerevisiae mlh1 rad18 strain growth inhibition, hits give high values. The gist of the method:
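Inhibition values reflect reduced growth of mutant yeast versus vehicle-treated controls following compound exposure; the mutations affect DNA damage repair.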

Setting [7] is: at 5.0 µM (retest, dose inferred, filed as 0.5).
Where [8] appears, read: at 50.0 µM (retest, dose inferred, filed as 5.0).

On to `NNC(=S)N/N=C(/C(=O)Nc1ccc(Cl)c(Cl)c1)C(C1OC(=O)c2ccccc21)[N+](=O)[O-]` (stereo not drawn), for which the growth inhibition was 27% in assay [1] (setting [7]); 44% in assay [1] (setting [8]); 26.6% in assay [1] (at 50.0 µM); 20% in assay [2] (setting [7]); 39% in assay [2] (setting [8]); 4.45% in assay [2] (at 50.0 µM). For the same molecule, the growth inhibition in assay [3] (setting [7]) was 9%; in assay [3] (setting [8]) it was 59%; in assay [3] (at 50.0 µM) it was 34.4%; in assay [4] (setting [7]), 31%; in assay [4] (setting [8]), 48%; in assay [4] (at 50.0 µM), 23.4%. In addition, the growth inhibition in assay [5] (setting [7]) was 28%; in assay [5] (setting [8]) it was 62%; in assay [5] (at 50.0 µM) it was 32.5%; in assay [6] (setting [7]), 20%; in assay [6] (setting [8]), 44%; in assay [6] (at 50.0 µM), 29.8%.

Take `O=C(O)Cc1cccc(O)c1`: the growth inhibition in assay [1] (setting [7]) is 0%; in assay [1] (setting [8]) it was -3%; in assay [1] (at 50.0 µM), 10.5%; in assay [2] (setting [7]), 3%; in assay [2] (setting [8]), -1%; in assay [2] (at 50.0 µM), 41.9%. Besides, the growth inhibition in assay [3] (setting [7]) was -3%; in assay [3] (setting [8]), -4%; in assay [3] (at 50.0 µM), -1.9%; in assay [4] (setting [7]) it was -8%; in assay [4] (setting [8]), 1%; in assay [4] (at 50.0 µM), 35.1%. Further, the growth inhibition is -1% in assay [5] (setting [7]); 1% in assay [5] (setting [8]); 5.8% in assay [5] (at 50.0 µM); 0% in assay [6] (setting [7]); -3% in assay [6] (setting [8]); -0.1% in assay [6] (at 50.0 µM).

As to `Cc1cnc2cccc(Cl)c2c1Cl`, the growth inhibition in assay [1] (setting [7]) is 3%; in assay [1] (setting [8]) it was 27%; in assay [1] (at 50.0 µM), 80.8% (active); in assay [2] (setting [7]) it was 17%; in assay [2] (setting [8]) it was 11%; in assay [2] (at 50.0 µM), 28.4%. Besides, the growth inhibition is 19% in assay [3] (setting [7]); 6% in assay [3] (setting [8]); 35.5% in assay [3] (at 50.0 µM); -42% in assay [4] (setting [7]); 4% in assay [4] (setting [8]); 34% in assay [4] (at 50.0 µM). In addition, the growth inhibition in assay [5] (setting [7]) was -4%; in assay [5] (setting [8]), 14%; in assay [5] (at 50.0 µM), 27%; in assay [6] (setting [7]) it was -15%; in assay [6] (setting [8]) it was 31%; in assay [6] (at 50.0 µM), 20.6%.

On to `Cn1c(=O)c2c(ncn2CCCCOc2ccc3c(c2)[n+]([O-])nc(N)[n+]3[O-])n(C)c1=O`, for which the growth inhibition in assay [1] (setting [7]) was 4%; in assay [1] (setting [8]), 38%; in assay [1] (at 50.0 µM), 44%; in assay [2] (setting [7]), 14%; in assay [2] (setting [8]), 23%; in assay [2] (at 50.0 µM) it was 51.9%. Further, the growth inhibition is 5% in assay [3] (setting [7]); 34% in assay [3] (setting [8]); 69.9% in assay [3] (at 50.0 µM); -23% in assay [4] (setting [7]); 52% in assay [4] (setting [8]); 69% in assay [4] (at 50.0 µM). For the same molecule, the growth inhibition in assay [5] (setting [7]) was -8%; in assay [5] (setting [8]) it was 63%; in assay [5] (at 50.0 µM), 56.5%; in assay [6] (setting [7]) it was 32%; in assay [6] (setting [8]), 82% (active); in assay [6] (at 50.0 µM) it was 75.8% (active).

`Cn1ncc2c(Nc3ccccc3)nc(Nc3ccccc3)nc21`: the growth inhibition in assay [1] (setting [7]) was -1%; in assay [1] (setting [8]), 7%; in assay [1] (at 50.0 µM) it was 54.1%; in assay [2] (setting [7]), -5%; in assay [2] (setting [8]), -33%; in assay [2] (at 50.0 µM) it was 54.1%. For the same molecule, the growth inhibition was -1% in assay [3] (setting [7]); 8% in assay [3] (setting [8]); 56.5% in assay [3] (at 50.0 µM); 5% in assay [4] (setting [7]); 0% in assay [4] (setting [8]); 44.5% in assay [4] (at 50.0 µM). For the same molecule, the growth inhibition in assay [5] (setting [7]) was -1%; in assay [5] (setting [8]), -17%; in assay [5] (at 50.0 µM), 72.5% (active); in assay [6] (setting [7]), 5%; in assay [6] (setting [8]), 15%; in assay [6] (at 50.0 µM), 80.4% (active).

In the case of `CC(=O)Nc1ccc(Nc2ccc(C(=C3C=CC(=[N+](C)CCC#N)C=C3)c3ccc(N(C)CCC#N)cc3)cc2)cc1`, the growth inhibition in assay [1] (setting [7]) was 11%; in assay [1] (setting [8]), 64%; in assay [1] (at 50.0 µM), 8.4%; in assay [2] (setting [7]) it was 13%; in assay [2] (setting [8]) it was 77% (active); in assay [2] (at 50.0 µM) it was 47.7%. Besides, the growth inhibition in assay [3] (setting [7]) is 44%; in assay [3] (setting [8]) it was 83% (active); in assay [3] (at 50.0 µM), 58.4%; in assay [4] (setting [7]), 41%; in assay [4] (setting [8]), 83% (active); in assay [4] (at 50.0 µM), 55.5%. In addition, the growth inhibition in assay [5] (setting [7]) is 45%; in assay [5] (setting [8]), 77% (active); in assay [5] (at 50.0 µM), 59.5%; in assay [6] (setting [7]), 15%; in assay [6] (setting [8]), 72% (active); in assay [6] (at 50.0 µM), 45%.
